Measurements taken from PubChem BioAssay (EPA / NIEHS).
Active and inactive are the calls of the source. Rule for the calls: active = hit-call score of the fitted dose curve at least 0.9, where 1 is the maximum; inactive = score below 0.9.

Legend:
[1] = APR_HepG2_CellCycleArrest_24hr: Apredica 24-hour HepG2 Assay for Cell Cycle Arrest (AID 2282905); details: imaging, actives raise or lower the signal;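 note: cell cycle arrest scored as ratio of 2N to 4N nuclear DNA content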
In short: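 Compounds (0.39 to 200 uM, final DMSO 0.5% v/v) are applied to HepG2 cells for 24 hours; cells are then fixed, permeabilized and nuclei labeled with Hoechst 33342. Automated imaging measures DNA content, and activity is fitted in both directions against DMSO.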

[2] = APR_HepG2_NuclearSize_24hr: Apredica 24-hour HepG2 Assay for Nuclear Size (AID 2282907); details: high-content imaging, actives raise or lower the signal
In short: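 Nuclear size is measured by fluorescence high-content imaging of Hoechst-labelled HepG2 nuclei after 24 hr of treatment (0.39–200 uM, 0.5% DMSO). Cells are fixed in 3.7% formaldehyde before staining, and DMSO serves as the baseline for bidirectional curve fitting.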

[3] = APR_HepG2_CellLoss_24hr: Apredica 24-hour HepG2 Assay for Cell Loss (AID 2282908); details: high-content imaging;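 for AC50: fit in both directions so a hit may be cell loss or gain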
In short: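 Nuclear count serves as the viability measure: treated cells are fixed, permeabilized and labelled with Hoechst 33342, and six images per well are analysed to identify valid nuclei. Doses span 0.39–200 uM, and activity in either direction is scored against DMSO.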

[4] = APR_HepG2_MicrotubuleCSK_24hr: Apredica 24-hour HepG2 Assay for Microtubule CSK Stabilty (AID 2282909); details: HepG2 microtubule cytoskeleton imaging, actives raise or lower the signal
In short: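 Compounds were applied to HepG2 cells for 24 hours across 0.39–200 uM in duplicate, with final DMSO at 0.5% v/v. Fixed, permeabilized cells were labeled for alpha-tubulin and nuclei, and tubulin fluorescence was quantified by imaging, fitted bidirectionally against DMSO.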

[5] = APR_HepG2_MitoticArrest_24hr: Apredica 24-hour HepG2 Assay for Mitotic Arrest (AID 2282910); details: high-content imaging, actives raise or lower the signal
In short: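 Treatment lasted 24 hr in the human HepG2 line at 0.39–200 uM, solvent held at 0.5% DMSO. Fixed cells were stained with Hoechst 33342 and anti-phospho-histone H3, imaged at 20x, and analysed by gain- or loss-of-signal fitting against DMSO.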

[6] = APR_HepG2_MitoMembPot_24hr: Apredica 24-hour HepG2 Assay for Mitochondrial Membrane Potential (AID 2282911); details: imaging, actives raise or lower the signal
In short: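 HepG2 human liver cells were exposed 24 hr to compounds at 0.39–200 uM (final DMSO 0.5% v/v) in duplicate. MitoTracker Red CMXRos (250 nM, 30 min) was loaded before formaldehyde fixation; fluorescence was imaged by ArrayScan HCS and fitted bidirectionally versus DMSO.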

[7] = APR_HepG2_MitoMass_24hr: Apredica 24-hour HepG2 Assay for Mitochondrial Mass (AID 2282912); details: high-content imaging, actives raise or lower the signal
In short: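 After 24 hr of treatment at 0.39 to 200 uM, HepG2 cells take up 250 nM MitoTracker Red CMXRos for 30 min and are then fixed with 3.7% formaldehyde. Per-well images are quantified, and any change in either direction is scored against solvent.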

[8] = APR_HepG2_p53Act_24hr: Apredica 24-hour HepG2 Assay for p53 Activation (AID 2282913); details: high-content imaging, actives raise or lower the signal;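 note: p53 protein immunofluorescence averaged per cell in HepG2 with Hoechst nuclei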
In short: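 HepG2 cells exposed 24 hr to compounds at 0.39–200 uM (10 concentrations, duplicate), final DMSO 0.5% v/v. After formaldehyde fixation and Triton permeabilization, p53 was immunolabeled (sheep anti-p53, Cy5 secondary) with Hoechst 33342 nuclear counterstain, then imaged by high-content fluorescence microscopy.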

[9] = APR_HepG2_CellCycleArrest_72hr: Apredica 72-hour HepG2 Assay for Cell Cycle Arrest (AID 2282914); details: high-content imaging, actives raise or lower the signal
In short: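 HepG2 cells were exposed to compounds at 0.39–200 uM (0.5% v/v DMSO final, duplicates) for 72 hr, fixed in 3.7% formaldehyde, permeabilized and stained with Hoechst 33342. Nuclear DNA content was quantified by high-content imaging; gain or loss of signal was fitted bidirectionally against DMSO.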

[10] = APR_HepG2_CellLoss_72hr: Apredica 72-hour HepG2 Assay for Cell Loss (AID 2282915); details: high-content imaging
In short: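 HepG2 cells were exposed for 72 hr to compounds at 0.39–200 uM (ten concentrations, duplicate) in 0.5% v/v final DMSO. Nuclei were stained with Hoechst 33342 after 3.7% formaldehyde fixation, imaged at 20x, and counted; fits bidirectional versus DMSO.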

Structure (SMILES) | outcome [1] | outcome [2] | outcome [3] | outcome [4] | outcome [5] | outcome [6] | outcome [7] | outcome [8] | outcome [9] | outcome [10] | AC50 [3] | AC50 [5] | AC50 [7] | AC50 [10] | AC50 [6] | AC50 [1] | AC50 [4] | AC50 [8] | AC50 [9] | AC50 [2]
O=C(O)CCN(C1(C(=O)NO)CCCC1)S(=O)(=O)c1ccc(Oc2ccc(F)cc2)cc1 | inactive | inactive | inactive | inactive | inactive | inactive | inactive | inactive | inactive | inactive |  |  |  |  |  |  |  |  |  | 
O=C(O)c1cccc(Oc2ccccc2)c1 | inactive | inactive | inactive | inactive | inactive | inactive | inactive | inactive | inactive | inactive |  |  |  |  |  |  |  |  |  | 
COCCOc1cc2cc(C(=O)NC3CCN(C(C)C)CC3)n(CC(=O)Nc3ccc(Cl)cn3)c2cn1 | inactive | inactive |  | inactive |  | inactive |  | inactive | inactive |  | 74 µM (active) | 89.4 µM (active) | 93.1 µM (active) | 93.1 µM (active) |  |  |  |  |  | 
O=C(O)c1cc(N=Nc2ccc(S(=O)(=O)Nc3ccccn3)cc2)ccc1O | inactive | inactive | inactive | inactive | inactive |  | inactive | inactive | inactive | inactive |  |  |  |  | 95.9 µM (active) |  |  |  |  | 
CC[C@H]1CC[C@H](NCc2cc3c(cc2OC)[C@H]2C[C@H]2C(=O)N3C)[C@H](c2ccccc2)N1 | inactive | inactive | inactive | inactive | inactive | inactive | inactive | inactive | inactive |  |  |  |  | 72.5 µM (active) |  |  |  |  |  | 
Cc1ccc(N)cc1O | inactive | inactive | inactive | inactive | inactive |  | inactive | inactive | inactive |  |  |  |  | 10.5 µM (active) | 0.917 µM (active) |  |  |  |  | 
O=c1n(CC2CO2)c(=O)n(CC2CO2)c(=O)n1CC1CO1 (stereo not given) |  | inactive |  |  |  | inactive |  |  |  |  | 1.8 µM (active) | 27.8 µM (active) | 50 µM (active) | 10.7 µM (active) |  | 0.225 µM (active) | 24.4 µM (active) | 11.3 µM (active) | 0.224 µM (active) | 
Cc1[nH]cnc1C[C@H]1CCc2c(C)c3ccccc3n2C1=O |  | inactive |  | inactive | inactive | inactive | inactive |  |  |  | 55.7 µM (active) |  |  | 24.5 µM (active) |  | 146 µM (active) |  | 97 µM (active) | 69.7 µM (active) | 
C=CC(=C)CCC=C(C)C | inactive | inactive | inactive | inactive | inactive | inactive | inactive | inactive | inactive | inactive |  |  |  |  |  |  |  |  |  | 
O=C(O)c1cccc(N(Cc2cccnc2)c2ccc(OC(F)F)c(OC(F)F)c2)c1 | inactive | inactive |  | inactive |  |  |  |  | inactive |  | 43.6 µM (active) | 10.4 µM (active) | 13.3 µM (active) | 23.5 µM (active) | 0.0349 µM (active) |  |  | 5.63 µM (active) |  | 
On1ccccc1=S | inactive | inactive | inactive | inactive | inactive | inactive | inactive |  |  |  |  |  |  | 5.34 µM (active) |  |  |  | 19.6 µM (active) | 8.36 µM (active) | 
CN(C)c1ccc(N=NS(=O)(=O)O)cc1 |  | inactive | inactive | inactive | inactive | inactive | inactive | inactive |  |  |  |  |  | 71.7 µM (active) |  | 86.9 µM (active) |  |  | 54.3 µM (active) | 
O=P(OC(CCl)CCl)(OC(CCl)CCl)OC(CCl)CCl | inactive |  |  | inactive |  | inactive |  | inactive |  |  | 55.6 µM (active) | 44.9 µM (active) | 49.4 µM (active) | 47.1 µM (active) |  |  |  |  | 49.1 µM (active) | 48 µM (active)
O=C(NS(=O)(=O)/C=C/c1ccccc1)c1ccc(F)cc1Cl | inactive | inactive | inactive | inactive | inactive | inactive | inactive | inactive | inactive | inactive |  |  |  |  |  |  |  |  |  | 
O=C(O)CC(O)C(=O)O (stereo not given) | inactive | inactive | inactive | inactive | inactive | inactive | inactive | inactive | inactive | inactive |  |  |  |  |  |  |  |  |  | 
CC1(C)C(=O)N(Br)C(=O)N1Br | inactive | inactive | inactive | inactive | inactive | inactive | inactive | inactive | inactive | inactive |  |  |  |  |  |  |  |  |  | 
C=CCCCCCCCCC(=O)O | inactive | inactive | inactive | inactive | inactive | inactive | inactive | inactive | inactive | inactive |  |  |  |  |  |  |  |  |  | 
CCNc1ccccc1 | inactive | inactive | inactive | inactive | inactive | inactive | inactive | inactive | inactive | inactive |  |  |  |  |  |  |  |  |  | 
CC(C)CC(C)(O)C#CC(C)(O)CC(C)C (stereo not given) | inactive | inactive | inactive | inactive | inactive | inactive | inactive | inactive | inactive | inactive |  |  |  |  |  |  |  |  |  | 
CC1=CC(=O)CC(C)(C)C1 | inactive | inactive | inactive | inactive | inactive | inactive | inactive | inactive | inactive | inactive |  |  |  |  |  |  |  |  |  | 
